A selection: hits, their analogues and other compounds. The true share with any hit is near 2.3%.
GLS inh: qHTS for Inhibitors of Glutaminase (GLS). Glutaminase kidney isoform, mitochondrial (Homo sapiens), O94925. GLS enzymatic activity, qHTS titration. Potency, µM (series often up to 45.5 µM), without a hit: at the highest dose activity change, negative = inhibition, hits mostly inhibitors. hit rate 0.21% among 410,000; note: % is set by controls: 0 for no effect and ±100 for the full control effect
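Enzyme dispensed in phosphate buffer (45 mM, pH 8.2, 0.02% Tween-20), compounds pinned in, then 1 mM L-glutamine solution and the glutamate oxidase–HRP–Amplex Red mix added; fluorescence read immediately and again after 30 min at room temperature.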
GLP-1R inv ag: qHTS of GLP-1 Receptor Inverse Agonists (Inhibition Mode). Glucagon-like peptide 1 receptor (Homo sapiens), P43220. HEK293 GLP-1R CRE-luciferase, luminescence, 24 h; GLP-1R form is constitutively active. Potency, µM (series often up to 38.3 µM), for the others: at the top dose activity change, negative = inhibition, usual class: inhibitors. hit rate 1.6% among 410,000; note: % is set by controls: 0 for no effect and ±100 for the full control effect; nearly all actives have a fitted effect of over 55% in size
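Luminescence readout: a drop in cAMP-driven luciferase signal flags inverse agonism at a constitutively active GLP-1R stably expressed in HEK293. Compound exposure lasted 24 hr at 37 deg C, 5% CO2.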
GLP1R ag: qHTS of GLP-1 Receptor Agonists. hit rate 0.007% among 380,000. Potency, µM (series often up to 45.6 µM), without a hit: at the top dose activation, usual class: activators. Glucagon-like peptide 1 receptor (Homo sapiens), P43220. HEK293 GLP-1R CRE-luciferase, luminescence, 4-6 h; cells express a hypersensitive GLP-1R form; note: % of control where 0% means no effect
12-LOX inh: Primary qHTS assay for inhibitors of human arachidonate 12S-lipoxygenase (ALOX12): Round 2; Potency, µM (series often up to 108 µM), inactives show top-dose activity change, negative = inhibition, most hits filed as inhibitors; hit rate 1.1% among 580,000; Polyunsaturated fatty acid lipoxygenase ALOX12 (Homo sapiens), P18054; purified 12hLO, xylenol orange hydroperoxide absorbance; note: % is set by controls: 0 for no effect and ±100 for the full control effect
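Purified human 12hLO at 150 nM in 25 mM Hepes, 0.01% Triton X-100, pH 7.0, preincubated 15 min at room temperature with compound. Reaction started with 40 uM arachidonic acid, 30 min at room temperature. Hydroperoxide measured by Fe-xylenol orange, 573/405 nm absorbance ratio.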
GRP78 ERSR act: qHTS for Inducers of the Endoplasmic Reticulum Stress Response (ERSR) in Human Glioma: qHTS. U87-MG GRP78 promoter luciferase reporter, 16 h. Potency, µM, for inactives: at the highest dose activation, actives largely listed as activators. hit rate 0.02% among 420,000; note: series mostly up to about 76 µM; % of control where 0% means no effect; nearly all actives have a fitted effect of over 35% in size
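Stably transfected U87-MG glioma cells carrying a GRP78-based luciferase sensor; 16 h compound incubation. Luminescence end-point read 10 min after Bright-Glo addition at room temperature.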
PTHR1 ag: qHTS for PTHR1 Agonists: Primary Screen | Parathyroid hormone/parathyroid hormone-related peptide receptor (Homo sapiens), Q03431 | HEK293 GP2 PTHR1 cells, GloSensor cAMP luminescence, 1 h | Potency, µM (highest dose often 115 µM), without a hit: top-dose activation, actives largely listed as activators | hit rate 0.075% among 410,000 | AID 743266, 2014; note: nearly all actives have a fitted effect of over 55% in size
Target sequence (Q03431 whole entry, looked up): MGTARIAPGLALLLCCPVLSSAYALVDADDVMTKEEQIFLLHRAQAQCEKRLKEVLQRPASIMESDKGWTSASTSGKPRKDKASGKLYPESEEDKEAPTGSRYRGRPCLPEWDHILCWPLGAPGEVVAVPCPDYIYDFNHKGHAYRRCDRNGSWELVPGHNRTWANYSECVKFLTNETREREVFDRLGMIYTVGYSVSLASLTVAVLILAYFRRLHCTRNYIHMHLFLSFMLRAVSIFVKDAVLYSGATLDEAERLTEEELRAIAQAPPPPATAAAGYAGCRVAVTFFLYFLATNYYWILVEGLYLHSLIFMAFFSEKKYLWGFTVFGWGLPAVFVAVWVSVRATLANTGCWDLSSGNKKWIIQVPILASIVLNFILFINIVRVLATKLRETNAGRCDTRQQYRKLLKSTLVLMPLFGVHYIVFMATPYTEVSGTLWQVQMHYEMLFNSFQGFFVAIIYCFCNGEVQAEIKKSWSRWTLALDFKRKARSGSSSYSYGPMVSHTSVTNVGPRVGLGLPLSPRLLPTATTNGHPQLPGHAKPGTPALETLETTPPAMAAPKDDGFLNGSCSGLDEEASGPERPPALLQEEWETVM
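HEK-293-derived GP2 cells expressing PTHR1 and a GloSensor cAMP reporter, 3,000/well, plated overnight, given luciferin plus IBMX (each 0.5 mM as added) for 1 h at 37 °C, then compound for 1 h at 37 °C. Luminescence was read after 15 min at room temperature.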
Numbers without * were called inactive; i = inactive; ? = inconclusive; . = no result shown; ! = not confirmed by another sample; [ ] = another dose, or the depositor's remark. Calls come from the whole dose curve; as a rule, active = well fitted curve in the direction sought with a large enough effect; inconclusive = small, poorly fitted or top-dose-only effect, or another doubt; inactive = no such curve, though single readings can be large; an effect the other way counts as inactive or inconclusive. Potency is the fitted concentration of half-maximal effect.

SMILES	GLS inh	GLP-1R inv ag	GLP1R ag	12-LOX inh	GRP78 ERSR act	PTHR1 ag
COc1ccc(-c2cc3ccccc3n2CC(O)CN2CCN(CCO)CC2)cc1 (stereo unspecified)	12%	10µM*	-1%	-1%	-2%	0%
CCC(C(=O)N1CCN(c2cccc(Cl)c2)CC1)c1ccccc1 (stereo unspecified)	9%	5µM*	-3%	-9%	-7%	-12%[57.5 µM]
O=C(CCc1ncc(-c2ccccc2)o1)Nc1nccs1	.	.	.	-6%	.	.
c1nc(NCc2ccc3c(c2)OCO3)c2cc(-c3ccc4c(c3)OCCO4)ccc2n1	6%	.	-2%	?	-2%	i
OC(COC(c1ccc(F)cc1)c1ccc(F)cc1)CN1CCc2ccccc2C1 (stereo unspecified)	12%	?	-1%	2%	-6%	i
O=C(Cc1ccccc1)NNc1ccc2ccccc2c1	11%	0.56µM*	-1%	-12%	2%	i
Cc1ccc(NC(=S)NCCSc2ccc(Cl)cc2)c(C)c1	8%	10µM*	-2%	?	-2%	-22%
Cc1ccc(/C(O)=C/C(=O)C(=O)NNC(=O)C(O)(c2ccccc2)c2ccccc2)cc1	12%	-29%	-1%	?	-2%	i
COc1ccc(CC(=O)N2CC(CO)C3(CCNCC3)C2)cc1 (stereo unspecified)	.	.	.	48%	.	.
CN(C)CCNC(=O)c1nc(-c2cccc3[nH]ccc23)no1	.	.	.	8%	.	.
CC(C)CC(=O)NCc1cccs1	.	.	.	9%	.	.
Cc1ccc(-c2cc(C(=O)N3CCCC3)no2)cc1	-2%	4µM*	-13%	-10%	-9%	-49%
O=C(CCCN1C(=O)/C(=C/c2ccco2)SC1=S)Nc1ccccc1C(=O)O	?	24%	-5%	32µM*	-1%	-3%
COc1cc(OC)c(NC(=O)CSCc2cc(=O)n3ccc(C)cc3n2)cc1Cl	.	.	.	10%	.	.
CCOc1ccccc1N1CCN(C(=S)NCc2ccc(Cl)cc2)CC1	13%	11µM*	21%	10%	6%	-54%
Cc1cccc(OCCOC(=O)c2ccc3nccnc3c2)c1	.	.	.	21%	.	.
CN(C)Cc1ccc(O)cc1	.	.	.	-26%	.	.
OCC1(Cc2cccc(Cl)c2)CCCN(Cc2ccc3cc(F)ccc3n2)C1 (stereo unspecified)	8%	13µM*	19%	?	-3%	-13%
N#CC1=C(N)OC2=C(C(=O)CC(c3ccccc3)C2)C1c1ccc(Br)cc1 (stereo unspecified)	.	.	.	11µM*	.	.
COC[C@@H]1CN(S(=O)(=O)c2cccc(C)c2)C[C@H]1c1nc(C)no1	.	.	.	45µM*	.	.
O=C(c1nn(Cc2ccccc2)c(=O)c2ccccc12)N1CCN(C/C=C/c2ccccc2)CC1	-3%	7.9µM*	15%	345%	-9%	-12%[57.5 µM]
CCCCN(CCCC)c1ncnc2c1cnn2-c1cccc(C)c1	-17%	?	.	-19%	-6%	-23%
COc1cc(OC)cc(OCc2nc3c(n2Cc2ccccc2)C(=O)N(Cc2ccccc2C#N)CCN3)c1	.	.	.	26%	.	.
O=C(Cn1cnc2ccc(Cl)cc2c1=O)N(Cc1cccs1)c1ccc2c(c1)OCCO2	.	.	.	-19%	.	.
COc1cc(C(=O)Oc2ccccc2/C=N/NC(=O)c2ccc(Cl)cc2)cc(OC)c1OC	-3%	2.8µM*	1%	18%	1%	i
SMILES	GLS inh	GLP-1R inv ag	GLP1R ag	12-LOX inh	GRP78 ERSR act	PTHR1 ag
CCOc1c(Br)cc(C(=O)OC(C)C(=O)c2ccc(F)c(F)c2)cc1OC (stereo unspecified)	.	.	.	-25%	.	.
N#Cc1ccc(NCCNC(=O)C2CCCCC2)nc1	.	.	.	4%	.	.
CNC(=O)NC(=O)C(C)N(C)Cc1cccc(C#N)c1 (stereo unspecified)	.	.	.	50%	.	.
CCOc1cc2cc(C(=O)c3ccccc3O)cnc2cc1OC	.	.	.	8.9µM*	.	.
O=C(CN1C(=O)NC2(CCCC2)C1=O)N1CCN(c2ccccc2O)CC1	3.2µM*	8%	5%	-27%	0%	i
Cc1nc(-c2cccnc2)[nH]c(=O)c1CC(=O)N(C)C(C)C(C)(C)C (stereo unspecified)	.	.	.	0%	.	.
CC(=O)C1=C(c2ccccc2)OC(N)=C(C#N)C1c1ccccc1C (stereo unspecified)	14%	-30%	-1%	-17%	-4%	-22%
O=C(NC(=S)NCCC1=CCCCC1)c1cccs1	.	.	.	11µM*	.	.
Cc1cc(C)c(NC(=O)CC(C)(C)CC(=O)O)c(C)c1	.	.	.	-41%	.	.
COc1ccc(/C(O)=C2\C(=O)C(=O)NC2c2ccc(Cl)cc2)cc1F (stereo unspecified)	.	.	.	11µM*	.	.
O=c1[nH]cccc1NS(=O)(=O)c1ccccc1Cl	.	.	.	35µM*	.	.
S=C(NNC(=S)Nc1ccc(Cl)cc1)NNc1ccccc1	-12%	-5%	3%	45µM*	3%	i
O=C1C(=O)c2cccnc2-c2ncccc21	-15%	?	-13%	4µM*	-10%	-48%
Cc1ccc(NC(=O)C2CC(=O)N(c3ccc4c5c(cccc35)CC4)C2)cc1 (stereo unspecified)	-7%	10µM*	-5%	-17%	-3%	i
Cc1cc2nc(-c3cccc(Cl)c3)c(Cc3ccccc3)n2c(C)c1Br	23%	?	1%	.	0%	?
O=C(Cc1ccccc1)N(CC1CCOC1)C1CC1 (stereo unspecified)	.	.	.	-2%	.	.
Cc1ccc2c(C(=O)CN3CCN(CCO)CC3)c(C)[nH]c2c1	.	.	.	-46%	.	.
C/C(=N\Nc1ccc(C(=O)O)cc1)c1ccc2c(c1)Nc1ccccc1S2	18µM*	?	0%	?	0%	-26%
Cc1ccccc1-n1c(SCC(=O)Nc2ccc(Cl)cc2Cl)nc(O)cc1=O	0%	?	.	6.3µM*	-2%	i
O=C(Cn1nnc(-c2ccc3c(c2)OCO3)n1)Nc1ccccc1C(=O)O	4%	20%	2%	22µM*	4%	-26%
COc1ccc(-c2cc(NC(=O)CC3Sc4ccccc4NC3=O)ccc2OC)cc1 (stereo unspecified)	.	.	.	-19%	.	.
COC[C@@H]1CN(S(=O)(=O)c2ccc(C)cc2)C[C@H]1c1nc(C)no1	.	.	.	32%	.	.
COc1cc(NC(=S)Nc2cccnc2)cc(OC)c1OC	-7%	6%	-2%	45µM*	-2%	i
Cn1c(=O)c2c(nc(N3CCCCC3)n2CC(O)CO)n(C)c1=O (stereo unspecified)	.	.	.	7%	.	.
